Screening results (PubChem BioAssay)
KB-V1 cytotox: kills drug-selected multidrug resistant KB-V1 cells; KB-V1 MDR cells viability, CellTiter-Glo, 72 h; Potency, µM (top dose mostly 46.1 µM), hits mostly cytotoxic; 400,000 compounds, 3.4% hits; further: on the % scale 0 is the no-effect control and ±100 the full control effect; nearly all actives have a fitted effect of over 60% in size
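Luminescent ATP read-out (CellTiter-Glo, 10 min) measures survival of drug-selected KB-V1 MDR cells after 72 h, 37 degrees C compound exposure. Medium: phenol-red-free DMEM, 10% FBS. Values from fitted concentration-response curves.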
SW480 rerep: inducers of DNA re-replication in SW480 colon cancer cells; AID 624297; 340,000 compounds, 1.8% hits; Potency, µM (doses to about 46.1 µM), without a hit: at the top dose re-replication activation, hits mostly activators; SW480 DNA re-replication, Hoechst DNA content imaging, 48 h; further: % of control where 0% means no effect; nearly all actives have a fitted effect of over 55% in size
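Per well, 250 cells were exposed to pinned compound for 48 hr. Nuclear DNA was visualised with Hoechst (40 min, 37 C) and total object intensity recorded by fluorescence scanning.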
RGS4 inhibitor: inhibitors of human regulator of G protein signaling 4 | AID 504845 | Potency, µM (series often up to 114 µM), for the others: at the highest dose activity change, negative = inhibition, usual class: inhibitors | P49798 | 390,000 compounds, 0.039% hits | Transcreener GDP fluorescence polarization, RGS4-accelerated GTP hydrolysis; further: on the % scale 0 is the no-effect control and ±100 the full control effect; nearly all actives have a fitted effect of over 75% in size
Target sequence (P49798 whole entry, looked up): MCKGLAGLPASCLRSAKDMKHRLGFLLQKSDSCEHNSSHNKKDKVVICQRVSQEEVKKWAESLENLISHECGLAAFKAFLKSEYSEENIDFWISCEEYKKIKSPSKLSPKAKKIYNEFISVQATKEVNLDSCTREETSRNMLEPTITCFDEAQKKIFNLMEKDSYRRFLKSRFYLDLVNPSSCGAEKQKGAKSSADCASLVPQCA
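MLSMR compounds (23 nl, pin-transferred) preincubated 10 min at room temperature with a 500nM (2x) first reagent, then RGS4 at 900nM (2x) plus Transcreener GDP mix added; fluorescence polarization (620/688 nm) read before and after 90 min at 30 °C.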
TSG101-PTAP inh: blocks PTAP/TSG101 interaction to inhibit HIV-1 budding; Potency, µM (highest dose often 115 µM), for the others: top-dose activity change, negative = inhibition, actives largely listed as inhibitors; Fluorescence polarization, FITC-PTAP peptide / Tsg101 binding; 340,000 tested, under 10 active; active means well fitted inhibition curve with a large enough effect in the main read-out, with a control signal flat, not every such curve was filed as active; inconclusive means small, poorly fitted or top-dose-only effect, or effect the other way, or a change in a side signal; inactive means no such curve, though single readings can be large or run the other way; further: % of control where 0% means no effect
Target sequence (Q99816 whole entry, looked up): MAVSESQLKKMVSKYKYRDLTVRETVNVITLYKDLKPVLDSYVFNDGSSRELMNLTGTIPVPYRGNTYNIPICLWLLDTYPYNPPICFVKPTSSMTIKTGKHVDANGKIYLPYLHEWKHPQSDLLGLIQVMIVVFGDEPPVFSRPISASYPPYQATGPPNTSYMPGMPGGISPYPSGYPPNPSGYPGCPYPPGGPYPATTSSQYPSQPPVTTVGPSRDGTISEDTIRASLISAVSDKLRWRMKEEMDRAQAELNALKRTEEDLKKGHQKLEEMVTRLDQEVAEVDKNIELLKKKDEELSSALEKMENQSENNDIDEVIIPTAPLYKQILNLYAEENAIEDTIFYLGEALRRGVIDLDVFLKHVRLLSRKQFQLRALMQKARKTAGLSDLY
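Steps: Tsg101 binding domain dispensed (10 uM final), compounds pinned in DMSO, FITC-labeled PTAP-motif peptide added (50 nM final); after 20 min binding at room temperature, polarization measured.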
MCF10A rereplic: DNA re-replication induction in MCF 10a cells; Potency, µM (top dose mostly 46.1 µM), without a hit: at the top dose activity, positive = re-replication, usual class: activators; MCF 10A DNA re-replication, Hoechst nuclear intensity, 48 h; 350,000 compounds, 2.9% hits; further: % of control where 0% means no effect; nearly all actives have a fitted effect of over 50% in size
KB-3-1 cytotox: kills parental KB-3-1 adenocarcinoma cells | AID 1347075 | 400,000 compounds, 1.4% hits | KB-3-1 viability, CellTiter-Glo ATP luminescence, 72 h | Potency, µM (series often up to 46.1 µM), hits mostly cytotoxic; further: on the % scale 0 is the no-effect control and ±100 the full control effect; nearly all actives have a fitted effect of over 60% in size
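Cytotoxicity measured as CellTiter-Glo luminescence after 72 h at 37 C. Compound titrations were pinned onto drug-naive KB-3-1 parental adenocarcinoma cells grown in DMEM with 10% FBS, and normalized data fitted to concentration-response curves.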
The depositor's hits bear a star; i = inactive; ? = inconclusive; nt = no result shown; [ ] = another dose, or the depositor's remark. Rows were chosen to be rich in hits. Some 6.6% of all compounds tested hit in one or more screens of this group. Unless noted, the call rests on the fitted dose curve; in most records, active means well fitted curve in the direction sought with a large enough effect; inconclusive means small, poorly fitted or top-dose-only effect, or another doubt; inactive means no such curve, though single readings can be large; an effect the other way counts as inactive or inconclusive. Potency means the concentration at half of the fitted maximal effect.

SMILES	KB-V1 cytotox	SW480 rerep	RGS4 inhibitor	TSG101-PTAP inh	MCF10A rereplic	KB-3-1 cytotox
COc1ccc(OC)c(-c2csc(NC(=O)Cc3ccccc3OC)n2)c1	?	22%	14%	-1%	11%	i
Fc1ccc(NC(=S)NCc2cccs2)cc1	18µM*	?	11%	-4%	-55%	?
COc1ccc(-n2nnnc2SCC(=O)NCCc2ccc(OC)c(OC)c2)cc1	8.2µM*	13%	-12%	-8%	-7%	i
CCC(Sc1nnnn1-c1ccccc1)C(=O)NC(C)c1ccccc1 (configuration not stated)	5.8µM*	-2%	6%	-3%	-5%	i
O=C(O)CC1c2ccccc2CCN1C(=O)Nc1cc(Cl)ccc1Cl (configuration not stated)	nt	nt	7%	nt	nt	nt
O=C(C1CCN(S(=O)(=O)c2cccnc2)CC1)N1CCN(c2ccc(Cl)cc2)CC1	6.5µM*	-18%	-18%	0%	-3%	13µM*
O=C(c1ccc(Cl)cc1)N1CCC(O)(CSc2ccc(Cl)cc2)CC1	i	1%	5%	-3%	16%	0.0007µM*
COc1ccc(-c2cnc3c(NC=O)cc(-c4ccc(F)cc4)cn23)cc1OC	?	nt	nt	nt	nt	0.21µM*
O=C(NCc1ccc(F)cc1)C1CCN(S(=O)(=O)c2ccc3c(c2)CCCN3C(=O)C2CCC2)CC1	i	nt	-8%	nt	nt	?
O=C(NC1CC1(c1ccccc1)c1ccccc1)c1ccccc1 (configuration not stated)	16µM*	13%	-6%	-1%	16%	?
CCOc1ccccc1CNC(=O)CCNC(=O)Cn1ccc2ccccc2c1=O	i	-4%	46%	-4%	0%	i
CN(C)c1ccc(N=Cc2cccc3ccccc23)cc1	i	nt	nt	nt	nt	i
CCCOc1ccc(-c2nc(C#N)c(N3CCC(C(N)=O)CC3)o2)cc1	23µM*	-1%	-2%	-1%	?	i
COc1ccc(NC(=O)c2oc3ccccc3c2NC(=O)C23CC4CC(CC(C4)C2)C3)c(OC)c1	i	nt	-2%	nt	nt	23µM*
Cc1ccc(NC(=O)Nc2cccc([N+](=O)[O-])c2)cc1F	16µM*	5%	11%	0%	?	?
Cc1oc2c(c(C)cc3oc(=O)c(CC(=O)NCCc4ccccc4)c(C)c32)c1C	nt	nt	13%	nt	nt	nt
COc1ccc(Nc2nc3cc(C)ccc3cc2C#N)cc1	i	-4%	3%	-13%	3%	i
N=c1c(C(=O)NCC2CCCO2)cc2c(=O)n3ccccc3nc2n1Cc1ccc(Cl)cc1 (configuration not stated)	i	0.58µM*	-2%	-4%	?	?
Cc1nc2c(ccc3nc(NC(=O)c4ccc5c(c4)OCCO5)sc32)s1	i	?	-25%	6%	2.3µM*	i
COc1ccc(NC(=S)NC2CCCCC2)c(OC)c1	i	1%	-18%	-9%	8%	?
CSc1nsc(/C=C/Nc2ccc(C)cc2)c1C#N	i	?	-19%	6%	?	i
Cc1ccccc1CN1CCc2c(OCC(=O)N3CCCc4ccccc43)cccc2C1=O	?	15%	-9%	-5%	?	21µM*
CC12CCC=CC1=C(C=O)C1C2CCC2(C)C(O)CCC12 (configuration not stated)	?	26%	3%	-2%	?	18µM*
CCCCN1C(=O)C(=O)N(CC(=O)c2ccc3c(c2)CCCC3)C1=O	?	-13%	2%	0%	8%	i
CCCC(=O)Nc1ccc2oc(-c3ccc(OC)c(Br)c3)nc2c1	2.6µM*	?	17%	-6%	18µM*	i
SMILES	KB-V1 cytotox	SW480 rerep	RGS4 inhibitor	TSG101-PTAP inh	MCF10A rereplic	KB-3-1 cytotox
O=C(C[n+]1cccc(Br)c1)c1ccc(O)c(O)c1	i	nt	nt	nt	nt	?
O=C(Nc1cc(NC(=O)c2ccccc2Cl)ccc1Cl)c1ccccc1	?	nt	5%	nt	nt	i
Cn1c(=O)oc2cc(S(=O)(=O)N3CCCC(C(=O)NC4CCCc5ccccc54)C3)ccc21 (configuration not stated)	?	-2%	1%	2%	1%	5.8µM*
CCOC(=O)c1ccc(Oc2cn[nH]c2-c2ccc(O)cc2O)cc1	i	-13%	19%	-1%	?	23µM*
CN=c1scc(-c2ccc(F)cc2)n1/N=C/c1ccc(O)c(O)c1	i	15µM*	-16%	-5%	?	?
O=C1CC(N2CCCCCC2)C(=O)N1c1ccc(F)cc1 (configuration not stated)	?	?	-17%	-3%	13µM*	i
CCOc1ccc(/C=C(\C#N)C(=O)Nc2ccccn2)cc1	i	-5%	3%	-5%	8%	i
CCc1ccc(-c2cc(C)no2)cc1S(=O)(=O)N1CCN(c2cccc(Cl)c2)CC1	?	nt	-11%	nt	nt	3.7µM*
CC(C)NC(=O)C1CCC(Cn2c(=O)c3sccc3n(CC(=O)N3CCCC3)c2=O)CC1 (configuration not stated)	i	nt	2%	nt	nt	i
CC(C)COC(=O)N1CCCC1C(=O)O (configuration not stated)	i	0.73µM*	13%	-7%	6.5µM*	i
O=C(COc1ccccc1Cc1ccccc1)Nc1cccc(S(=O)(=O)N2CCOCC2)c1	5.2µM*	7%	5%	1%	-1%	?
Cc1cc(N2CCN(C)CC2)nc2ccc(NC(=O)c3ccc4c(c3)OCO4)cc12	i	27%	?	-7%	?	7.3µM*
Cc1c(C(=O)NCc2ccc(Cl)c(Cl)c2)sc(=O)n1Cc1ccc(S(=O)(=O)N(C)C)cc1	?	nt	nt	nt	nt	8.2µM*
COC(=O)c1sc(=S)n(-c2ccccc2OC)c1N	i	-9%	-7%	-3%	0%	i
CN(C)C(CN1C(=O)C2CC=CCC2C1=O)c1cn(C)c2ccccc12 (configuration not stated)	i	4.1µM*	6%	-3%	-1%	i
CCN(c1ccccc1)c1ccc2cc(S(=O)(=O)N3CCCC3)ccc2n1	i	nt	19%	nt	nt	i
COc1ccc(C(=O)Cc2ccc(OC)c(OC)c2)cc1	23µM*	2%	8%	1%	-4%	i
Cn1c(CN2CCCCC2)nc2cc(NC(=O)c3ccc(F)cc3)ccc21	21µM*	?	-11%	-7%	9%	?
CCCC[n+]1c(/C=C/c2ccc(N(C)C)cc2)sc2ccccc21	i	nt	nt	nt	nt	1.8µM*
